PTHR1 ag – activates the human parathyroid hormone receptor PTHR1; HEK293 GP2 PTHR1 cells, GloSensor cAMP luminescence, 1 h; Potency, µM (doses to about 115 µM), inactives show at the top dose activation, usual class: activators; actives 0.075% (n = 410,000); further: potency means the concentration at half of the fitted maximal effect; nearly all actives have a fitted effect of over 55% in size
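HEK-293-derived GP2 cells expressing PTHR1 and a GloSensor cAMP reporter, 3,000/well, plated overnight, given luciferin plus IBMX (each 0.5 mM as added) for 1 h at 37 °C, then compound for 1 h at 37 °C. Luminescence was read after 15 min at room temperature.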
HEK293 tox – cytotoxicity in counter-screen for GLP-1R inverse agonists; AID 624418; HEK293 cAMP-luciferase reporter cells, luminescence, 24 h; Potency, µM (doses to about 38.3 µM), inactives show top-dose activity change, negative = inhibition, hits mostly inhibitors; actives 0.13% (n = 410,000);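 further: loss of luciferase light is scored as toxicity; potency means the concentration at half of the fitted maximal effect; on the % scale 0 is the no-effect control and ±100 the full control effect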
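Cells in DMEM/10% Nu serum/1% pen-strep, 1536-well format. Pre-incubated 12 h, dosed with 23 nL compound, incubated a further 24 h. Luciferase detection, 12 min at room temp, luminescence.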
LDHA inh – LDHA (human) enzyme inhibition; purified LDHA, NADH/diaphorase-resazurin fluorescence; active compounds read low; activity change, % (values are at about 110 or 230 µM); actives 0.15% (n = 480,000); AID 1347041; in the data active means activity change below about -30%; inconclusive means mostly about -25% to -30%;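 further: plate controls were DMSO wells for no effect and wells without enzyme for full effect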
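Human LDH5 at 2 nM final in Tris HCl pH 7.4 with 0.06 mM NADH and 0.2 mM pyruvate, reacted 5 minutes at room temperature. Remaining NADH coupled via diaphorase/resazurin; resorufin fluorescence read at 0 and 20 minutes, normalized to enzyme-free and DMSO wells.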
GLP1R inv ag – acts as inverse agonist at human GLP-1 receptor; AID 624417; HEK293 GLP-1R CRE-luciferase, luminescence, 24 h; GLP-1R form is constitutively active; P43220; Potency, µM (series often up to 38.3 µM), inactives show top-dose activity change, negative = inhibition, hits mostly inhibitors; actives 1.6% (n = 410,000); further: potency means the concentration at half of the fitted maximal effect; on the % scale 0 is the no-effect control and ±100 the full control effect; nearly all actives have a fitted effect of over 55% in size
Target sequence (P43220 whole entry, looked up): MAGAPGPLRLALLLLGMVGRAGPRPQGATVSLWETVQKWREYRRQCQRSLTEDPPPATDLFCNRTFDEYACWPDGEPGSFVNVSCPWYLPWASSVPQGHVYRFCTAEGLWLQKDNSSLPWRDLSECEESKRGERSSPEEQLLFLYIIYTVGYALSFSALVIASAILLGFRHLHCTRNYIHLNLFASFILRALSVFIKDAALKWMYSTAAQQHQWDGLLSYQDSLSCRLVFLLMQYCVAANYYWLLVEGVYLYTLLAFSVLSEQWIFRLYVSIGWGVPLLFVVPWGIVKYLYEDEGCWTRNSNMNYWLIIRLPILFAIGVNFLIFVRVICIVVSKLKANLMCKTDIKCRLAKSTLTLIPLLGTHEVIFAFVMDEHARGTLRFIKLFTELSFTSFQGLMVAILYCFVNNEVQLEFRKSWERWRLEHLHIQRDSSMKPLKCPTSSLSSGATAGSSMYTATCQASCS
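Seeding at 200 cells/uL, 12 h culture, 24 hr compound treatment, then luciferase reagent and a luminescence read; cells are HEK293 stably expressing a constitutively active GLP-1R plus cAMP-responsive luciferase.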
mIDH1 inhibitor – inhibitors of human mutant IDH1 R132H. AID 602179. actives 0.093% (n = 390,000). Potency, µM (doses to about 76.6 µM), inactives show top-dose activity change, negative = inhibition, hits mostly inhibitors. IDH1-R132H enzyme, NADPH consumption, diaphorase/resazurin fluorescence; further: potency means the concentration at half of the fitted maximal effect; on the % scale 0 is the no-effect control and ±100 the full control effect; nearly all actives have a fitted effect of over 65% in size
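IDH1-R132H (0.5 ug/mL dispensed) in pH 7.5 Tris buffer was preincubated 30 min with compound, then given a substrate mix of 0.016 mM NADPH and 2 mM alpha-KG for 80 min at room temperature; remaining NADPH was read by diaphorase/resazurin fluorescence.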
GLP1R ag – agonists of human GLP-1 receptor | P43220 | HEK293 GLP-1R CRE-luciferase, luminescence, 4-6 h; cells express a hypersensitive GLP-1R form | Potency, µM (top dose mostly 45.6 µM), for the others: at the top dose activation, usual class: activators | actives 0.007% (n = 380,000) | AID 624172; further: potency means the concentration at half of the fitted maximal effect; % of control where 0% means no effect
* hit, by the source's call; i = inactive; ? = inconclusive; nt = no result given; [ ] = another dose, or the depositor's remark. Hits are enriched below; roughly 1.7% of the tested compounds scored in any of these assays. Unless noted, the call rests on the fitted dose curve; in most records, active means well fitted curve in the direction sought with a large enough effect; inconclusive means small, poorly fitted or top-dose-only effect, or another doubt; inactive means no such curve, though single readings can be large; an effect the other way counts as inactive or inconclusive.

SMILES	PTHR1 ag	HEK293 tox	LDHA inh	GLP1R inv ag	mIDH1 inhibitor	GLP1R ag
S=C(NCc1ccccc1)NCc1ccc(Cl)cc1	-22.3%	?	-1.4	?	2.8%	-6.4%
CC(C(=O)NC(=O)NC12CC3CC(CC(C3)C1)C2)n1cnc2c1c(=O)n(C)c(=O)n2C (stereo unspecified)	nt	nt	-31.5*	nt	nt	nt
CCOC(=O)c1cnc2ccc(OCC)cc2c1Nc1ccc(OCc2ccccc2Cl)cc1	-3.4%	7.5%	-4.3	?	20.4%	nt
COc1ccccc1-[n+]1c(C)cc(/C=C2\Sc3ccccc3N2C)cc1C	-49.7%	-11.2%	-0.5	2.51µM*	-0.2%	-6.2%
Clc1ccc2c(c1)-c1ccccc1C1=NCCN12	i	?	-1.9	3.98µM*	-2.5%	-10.9%
CCC1CCC(c2ccc(C(C)=O)cc2)CC1 (stereo unspecified)	nt	nt	2.9	nt	nt	nt
CCCCNC(=S)Nc1ccc([N+](=O)[O-])cc1	-38.6%	?	-6.4	?	2.0%	-17.4%
COc1ccc(N(CC(=O)Nc2cc(Cl)ccc2OC)S(=O)(=O)c2c(C)noc2C)cc1	-2.8%	-25.7%	-5.8	4.47µM*	0.9%	9.8%
CN[C@H]1C[C@H]2c3[nH]c4ccc(-c5cccc(C)c5)cc4c3CCN2C[C@H]1[C@H](C)O	0.8%	?	-21.4	11.2µM*	1.2%	-5.8%
Cc1cc(/C=N/Nc2ncnc(N)c2[N+](=O)[O-])c(C)n1-c1ccccc1	-54.4%	?	-0.8	2.24µM*	0.0%	-6.0%
Cc1cc(SCC(=O)Nc2ccccc2)nc2ccccc12	nt	nt	-4.5	nt	nt	nt
COc1ccccc1CNC(=S)NCc1ccc(Cl)cc1	i	-27.8%	1.2	10µM*	11.8%	-2.7%
CC(C)C1C(c2ccccc2)N(C)C(c2ccccc2)CC1(O)c1ccccc1 (stereo unspecified)	i	2.5%	7.0	0.0%	4.2%	-14.4%
CCNc1c(NC(=O)NC)c(=O)oc2ccccc12	nt	nt	0.3	nt	nt	nt
Fc1cccc(NC(=S)NCc2ccccn2)c1	27.5%	10µM*	-0.7	?	-9.7%	2.6%
COc1ccc(C2CC(=O)Nc3c2c(=O)nc(SCc2ccccc2)n3C)cc1Br (stereo unspecified)	nt	nt	5.8	nt	nt	nt
COc1ccc(N2CCN(C(=O)c3oc4ccccc4c3NC(=O)Cc3ccc(OC)c(OC)c3)CC2)cc1	-22.4%	-9.3%	0.8	-41.5%	-5.8%	-4.0%
Cc1cccc(NC(=S)NC(NC(=O)c2ccco2)C(Cl)(Cl)Cl)c1 (stereo unspecified)	-52.6%	?	-10.8	1.12µM*	4.2%	-9.9%
COCCNC(=S)N/N=C(\C)c1ccc(Cl)c(Cl)c1Cl	i	3.55µM*	-6.0	?	2.5%	21.2%
Cc1cc(Br)ccc1NC(=O)c1cc2c(s1)-c1ccccc1SC2	i	-6.9%	0.6	10µM*	nt	nt
COc1cccc(-c2nnc(SCC(=O)N3CC(C)CC(C)C3)o2)c1 (stereo unspecified)	-24.0%	3.5%	-0.8	11.2µM*	-3.8%	-6.8%
S=C(NCc1ccccc1)Nc1cccc(Cl)c1	i	10µM*	3.7	?	1.5%	-1.2%
Cc1ccc(Cl)cc1N1CCN(C(=O)CSc2cc(=O)n(C)c3ccccc23)CC1	-38.9%	-18.4%	-11.5	10µM*	10.6%	nt
O=C(Nc1cccc(S(=O)(=O)NC2=NCCC2)c1)C1(c2ccccc2)CCCC1	nt	nt	-0.6	nt	nt	nt
CC(=O)Nc1ccc(S(=O)(=O)NC(C)C(=O)NCC(c2ccco2)N2CCCCC2)cc1 (stereo unspecified)	i	0.8%	0.8	6.7%	-6.8%	5.8%
SMILES	PTHR1 ag	HEK293 tox	LDHA inh	GLP1R inv ag	mIDH1 inhibitor	GLP1R ag
COC(=O)C1=C(C)NC(=O)CC1C(=O)Nc1cc(Cl)cc(Cl)c1 (stereo unspecified)	nt	nt	-7.0	nt	nt	nt
c1ccc(CCSc2nccn2-c2ccccc2)cc1	-57.7%[57.5 µM]	3.7%	-4.9	?	5.6%	6.7%
CCOC(=O)[C@]12CCCC=C1N(Cc1ccc(Cl)cc1Cl)C(=O)[C@H](CC(=O)N1CCC(c3ccccc3)CC1)C2	-17.5%	4.9%	-0.2	11.1%	nt	-3.6%
C=CCN1C(=O)C(Cc2ccccc2)S/C1=N/N=C/c1cccs1 (stereo unspecified)	-26.0%[57.5 µM]	12.1%	1.8	11.2µM*	11.8%	6.8%
C/C(=C\[C@@H](NP(=O)(c1ccccc1)c1ccccc1)c1ccccc1)CO[Si](c1ccccc1)(c1ccccc1)C(C)(C)C	-2.9%	-12.3%	-1.0	7.94µM*	-5.0%	-5.3%
O=[N+]([O-])c1ccc(C(O)CN2CCN(c3ccccc3)CC2)cc1 (stereo unspecified)	-12.0%	-5.0%	-4.2	?	4.5%	10.4%
CC(C)=CCCC(C)CN1CCC(N2CCC(C(=O)N3CCOCC3)CC2)CC1 (stereo unspecified)	i	-3.4%	-4.9	2.51µM*	-13.0%	-0.4%
O=C(c1ccccc1)c1ccc(OC(=O)c2cccs2)cc1	nt	nt	-0.2	nt	nt	nt
Cc1ccc([N+](=O)[O-])cc1NC(=O)CN(C(=O)c1ccccc1Cl)C1CCCCC1	i	-30.0%	-5.9	10µM*	-1.1%	-11.9%
Cc1ccc([N+](=O)[O-])cc1N=Nc1c(-c2ccc([N+](=O)[O-])cc2)[nH]n(C(N)=S)c1=O	-47.1%	?	-8.6	?	-8.9%	-5.7%
NC(=O)CC(NC(=O)c1ccc(Br)cc1)c1ccc(N2CCCCCC2)c([N+](=O)[O-])c1 (stereo unspecified)	-19.8%	-27.3%	-2.8	11.2µM*	0.6%	16.9%
Cc1nc(-c2ccccn2)nc(SCC(=O)c2ccc(F)cc2)c1Cl	-26.5%	?	-16.7	?	-5.4%	6.3%
CCOc1ccccc1NC(=O)Cn1nc(C(=O)O)c2ccccc2c1=O	nt	nt	-5.2	nt	nt	nt
CCN(CC)c1nc(OCCNC(=O)Nc2ccccc2)nc(N(CC)CC)n1	-16.3%[57.5 µM]	?	-0.1	5.01µM*	1.1%	-1.5%
OC(COc1ccc2ccccc2c1Br)Cn1cnc(-c2ccccc2)c1 (stereo unspecified)	-1.0%[57.5 µM]	-22.6%	-0.3	10µM*	5.1%	5.0%
COc1cc(-c2nn3c(C4CCCCC4)nnc3s2)cc(OC)c1OC	-4.8%[57.5 µM]	17.2%	-4.2	40.9%	0.8%	1.7%
CCc1c(C)sc(NC(=O)C(F)(F)C(F)(F)C(F)(F)C(F)(F)F)c1C#N	nt	nt	15.0	nt	nt	nt
Cc1cccc(-n2nnnc2SCC(=O)Nc2ccc(N3CCN(C)CC3)cc2)c1	-9.4%	-18.1%	-1.7	?	-2.3%	2.6%
CN(C)c1ccc(/C=C/c2nccc3ccccc23)cc1	nt	nt	3.6	nt	nt	nt
Cc1cc(C)c(NC(=O)CNC(=O)CN(C)Cc2ccc(Br)s2)c(C)c1	-25.2%	-4.6%	-1.7	6.31µM*	0.5%	-7.3%
CC1CCN(Cc2cc(=O)oc3cc(-c4ccccc4)c(O)cc23)CC1	nt	nt	-2.4	nt	nt	nt
CCOc1ccccc1CNC(=O)CC(C)n1nc(C)cc1C (stereo unspecified)	nt	nt	-6.6	nt	nt	nt

High-throughput results from PubChem BioAssay.
